From PubChem BioAssay (NCI)
This is part of a sample that, as a whole, favours compounds with a hit. Of some 79,000 tested, about 15% had one in any assay. Cut-off read from the data, not from the text of the source: active = growth inhibition above about 70%; inactive = the rest. Where a SMILES comes first, the peptide text is derived from it. The star is where a group is joined. Cbz = O=C(OCc1ccccc1)*

Tests used:
[1] = NCI Yeast Anticancer Drug Screen. Data for the rad50 strain (AID 155);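 note: 0% = growth of vehicle-only cultures of the same strain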; conditions: S. cerevisiae rad50 strain growth inhibition; at 50.0 µM; active compounds read high
Procedure, shortened: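 Inhibition values express reduced yeast growth in compound-treated cultures relative to vehicle-treated controls.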

[2] = NCI Yeast Anticancer Drug Screen. Data for the mec2-1 strain (AID 157); conditions: S. cerevisiae mec2-1 strain, at 50.0 µM, active compounds read high
Procedure, shortened: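 Strain: mec2-1 (DNA repair/cell cycle alteration). Compound exposure, then growth measured; inhibition expressed relative to vehicle.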

[3] = NCI Yeast Anticancer Drug Screen. Data for the sgs1 mgt1 strain (AID 161);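 note: 0% = growth of cultures given vehicle only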; conditions: S. cerevisiae sgs1 mgt1 strain, at 50.0 µM, active compounds read high
Procedure, shortened: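 Test agents were incubated with a DNA-repair-mutant yeast strain. Growth was then read and compared against vehicle-treated controls.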

[4] = NCI Yeast Anticancer Drug Screen. Data for the cln2 rad14 strain (AID 165);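 note: 0% = growth equal to vehicle treated cultures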; conditions: S. cerevisiae cln2 rad14 strain, at 50.0 µM, active compounds read high
Procedure, shortened: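 Compounds are applied to the cln2 rad14 yeast strain, and growth is then compared with that of vehicle-treated cultures to give inhibition.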

[5] = NCI Yeast Anticancer Drug Screen. Data for the bub3 strain (AID 167); conditions: S. cerevisiae bub3 mutant strain, at 50.0 µM, active compounds read high
Procedure, shortened: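 Steps: expose the mutant yeast strain to compound; grow alongside vehicle-treated cultures; measure growth; express inhibition against the vehicle cultures.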

[6] = NCI Yeast Anticancer Drug Screen. Data for the mlh1 rad18 strain (AID 175); conditions: S. cerevisiae mlh1 rad18 strain growth inhibition; at 50.0 µM; active compounds read high
Procedure, shortened: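 Read-out is yeast growth inhibition, calculated against vehicle-only controls. The compound was applied to a strain engineered with DNA damage repair alterations.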

Measured: growth inhibition

CCOC(=O)CCC(NC(=O)OCc1ccccc1)C(=O)NC(CCC(=O)OCC)C(=O)OCC (stereo not given) (Cbz-Glu(OEt)-Glu(OEt)-OEt; configuration not given here)
inactive: [1] 17.9% | [2] 3.15% | [3] -11.4% | [4] 7.55% | [5] 4.65% | [6] -25.8%

COc1cc(C2c3cc4c(cc3OC(NNC(N)=S)C2C)OCO4)cc(OC)c1OC (stereo not given)
inactive: [1] -4% | [2] -17.4% | [3] 2.5% | [4] -0.2% | [5] 6.95% | [6] -9.9%

O=C1c2ccccc2SC[C@@H]2CCCN12
inactive: [1] 22.9% | [2] -7.75% | [3] -3.6% | [4] 9.35% | [5] 3.35% | [6] 2.35%

COc1ccc(/C=C\c2cc(OC)c(OC)c(OC)c2)cc1OC(=O)CC(N)C(=O)O (stereo not given)
inactive: [1] -19.6% | [2] -10.3% | [3] -8.65% | [4] -6.65% | [5] -1.55% | [6] -5.8%

CCCCOC(=O)c1c(C)c(C)cc(C)c1C
inactive: [1] 18.4% | [2] -7.1% | [3] 6.3% | [4] 12.5% | [5] 5.75% | [6] -9.95%

COc1ccc(-c2cc(N3CCN(c4ccccc4)CC3)c(C#N)c(=O)o2)cc1
inactive: [1] 25.1% | [2] 3.3% | [3] 18.5% | [4] 15.8% | [5] -2.1% | [6] 12.1%

C[C@]12CC=CC(=O)[C@@]1(C)CCC(=O)C2
inactive: [1] 3.45% | [2] 0.95% | [3] -9.05% | [4] -25.4% | [5] -4.7% | [6] 8.1%

O=C1c2cc3c(cc2CC12Cc1cc4c(cc1C2=O)CCCC4)CCCC3
inactive: [1] -42.1% | [2] -14.2% | [3] -22.3% | [4] -16.8% | [5] -4.25% | [6] -37.1%

O=S1(=O)OCCC1C(O)(c1ccccc1)c1ccccc1 (stereo not given)
inactive: [1] 1.7% | [2] -3.65% | [3] 6.8% | [4] -49.3% | [5] 11.2% | [6] 16.9%

Cc1nc2ccccc2c(=O)n1NC(=O)c1ccc([N+](=O)[O-])cc1
inactive: [1] -43.4% | [2] -26.4% | [3] -13.5% | [4] -21.4% | [5] -10.8% | [6] -19.1%

Cc1cc(C)c(Br)c(C)c1
inactive: [1] 1.55% | [2] 0.45% | [3] -2% | [4] -20.2% | [5] -4.95% | [6] -12.7%

Cc1cccc(C(C)(C)C)c1NC(=O)/C(Cc1nc2ccc([N+](=O)[O-])cc2[nH]c1=O)=N/NC(=O)C[N+](C)(C)C
inactive: [1] 6.4% | [2] -10.4% | [3] -9.1% | [4] -17.4% | [5] -18.9% | [6] -22.6%

CC(=O)N1CC(C)CC2OC3(CCC4C5CCC6CC(=O)CCC6(C)C5C(=O)C4C3C)C(C)C21 (stereo not given)
inactive: [1] -0.65% | [2] -13.1% | [3] -9.15% | [4] -0.75% | [5] -5.9% | [6] -3.75%

COc1ccccc1-c1ccc([N+](=O)[O-])cc1[N+](=O)[O-]
inactive: [1] 18.9% | [2] -5.7% | [3] -1.9% | [4] 8.65% | [5] 22.2% | [6] 14.8%

CC(=O)OC1CCCC2CCCC21 (stereo not given)
inactive: [1] 0.2% | [2] 5.2% | [3] 1.25% | [4] -5.7% | [5] -2.35% | [6] -3.75%

COc1ccc2c(c1)C13CCCC(C)(C(=O)NC1)C3CC2 (stereo not given)
inactive: [1] -0.15% | [2] -17.6% | [3] -16.3% | [4] 9% | [5] 2.35% | [6] -11.7%

Cc1ccccc1NCc1ccccc1
inactive: [1] 25.8% | [2] -3.2% | [3] 15.3% | [4] -29.8% | [5] 0.35% | [6] 23.1%

Cc1nc2ccccc2nc1N1CCCC1
inactive: [1] -6.2% | [2] -29.1% | [3] -26.9% | [4] -25.2% | [5] -47.8% | [6] 0.55%

COC(=O)c1ccccc1NC(=O)Nc1cccc(Cl)c1C
inactive: [1] 13.8% | [2] -2.25% | [3] 25.2% | [4] 12% | [5] 17.6% | [6] 17.4%

CC(=O)OC1CCC2(C)C(CCC3C2CCC2(C)C(c4cccc(=O)o4)CCC32)C1 (stereo not given)
inactive: [1] 22.5% | [2] 8.9% | [3] 11.4% | [4] 14.8% | [5] 0.35% | [6] 2.3%

CC1(C)OC(C(F)(F)F)(C(F)(F)F)c2cc(C(C)(C)C)ccc2S1
inactive: [1] -26.9% | [2] -29.8% | [3] -12.7% | [4] -35.4% | [5] -1% | [6] -9.95%

CC[N+](C)(CC)CC[N+]1(C)CCCCCCC1
inactive: [1] 12.9% | [2] 5.45% | [3] 5.8% | [4] -40.6% | [5] 10.4% | [6] 15.6%

Cc1ccccc1NC(=O)Cc1csc2[n+]1C(=O)/C(=C\c1ccc3c(c1)OCO3)S2
inactive: [1] 22.9% | [2] 7.6% | [3] 17.9% | [4] 3% | [5] 11.2% | [6] 7%

COc1cc(OC)c(/C=C2\N=C(C)N(Nc3nnc(NN4C(=O)/C(=C/c5c(OC)cc(OC)cc5OC)N=C4C)c4ccccc34)C2=O)c(OC)c1
inactive: [1] -0.15% | [2] -2.25% | [3] -12.8% | [4] -2.5% | [5] -2.7% | [6] 8.15%

NCCCCC(N)C(=O)O (stereo not given)
inactive: [1] 7.4% | [2] 9.25% | [3] -33.9% | [4] 8.55% | [5] -2.1% | [6] 22%

C=CCNC(=O)N(CCCC(NC(C)=O)C(=O)NCc1ccccc1)Cc1ccccc1 (stereo not given)
inactive: [1] 2.5% | [2] -2.85% | [3] -8.85% | [4] 26.4% | [5] -5.25% | [6] -10.2%

COc1ccc(NC(=O)Nc2cc(C(F)(F)F)ccc2Cl)cc1
inactive: [1] 14.6% | [2] 16.6% | [3] 5.9% | [4] -26.1% | [5] 2.5% | [6] -9.65%

CNC1(C(=O)O)CCCCC1
inactive: [1] -0.35% | [2] -4.65% | [3] -2% | [4] 4.6% | [5] 4.85% | [6] -2.2%

Cc1nnc2n1N=C(c1ccc(O)c(O)c1O)CS2
inactive: [1] 2.9% | [2] -3.15% | [3] -4.7% | [4] 7.4% | [5] 1.75% | [6] -6.1%

O=C(O)c1ccc(C2COc3ccc(Cl)cc3C2)cc1 (stereo not given)
inactive: [1] -10.8% | [2] -19.8% | [3] -23.8% | [4] 4.7% | [5] -19.2% | [6] -24.2%

CC1=CC(=C(C#N)C#N)c2ccccc2N1C
inactive: [1] 1.1% | [2] 4.35% | [3] -8.8% | [4] 3.75% | [5] 14.6% | [6] 1.85%

CCCCCC#CC1OC1(C)C (stereo not given)
inactive: [1] -2.1% | [2] -8.05% | [3] -2.8% | [4] -27% | [5] 5.95% | [6] -12.2%

O=C(O)CNC(=O)CNC(=O)C(CCC(=O)OCc1ccccc1)NC(=O)OCc1ccccc1 (stereo not given)
inactive: [1] 27.2% | [2] 12.3% | [3] 14.4% | [4] 9.3% | [5] 6.2% | [6] 15.2%

[CH3][Ge]([Cl])([c]1ccccc1)[c]1cccc2ccccc12 (stereo not given)
inactive: [1] 25.2% | [2] 12.4% | [3] 10.8% | [4] 10.2% | [5] -0.15% | [6] 7.5%

CN(C)CCCNc1nnc(NCCCN(C)C)c2[nH]cnc12
inactive: [1] -3.2% | [2] -4.2% | [3] 7.85% | [4] -24.9% | [5] 6.5% | [6] -4.35%

COc1cccc(C2c3cc4c(cc3OC(Nc3ccccc3)C2C)OCO4)c1OC (stereo not given)
inactive: [1] -28.4% | [2] 6.25% | [3] -28.1% | [4] 3.35% | [5] -36.9% | [6] -21.4%

O=[N+]([O-])c1ccc(I)c(I)c1
inactive: [1] -20.8% | [2] -3.8% | [3] 0.1% | [4] -43.2% | [5] -0.45% | [6] 7.85%

CCC(C(=O)O)(C(C)C)C(C)C
inactive: [1] 5.8% | [2] 30.9% | [3] 12.9% | [4] 12.4% | [5] -0.05% | [6] 8.1%

COc1cc2c(cc1OC)C(Cc1cc(Br)c(OC)c(OC)c1)=[N+](C)CC2
inactive: [1] 1.65% | [2] 4.4% | [3] -12.4% | [4] 9.65% | [5] 1.05% | [6] 11.2%

CCCCCCCCCCCCCCCCCC(=O)N/N=C/c1ccccc1
inactive: [1] 1% | [2] -2.8% | [3] 12% | [4] 2.95% | [5] -1.5% | [6] -5.55%
